What all share (assay): NCI-60 one-dose screen, 48 h (100 = growth as untreated, 0 = no growth, -100 = all killed)
In one assay the test system is SK-MEL-2 melanoma. The note with it: 10 µM unless noted.
For the next assay, the system named is EKVX NSCLC. The note with it: 10 µM unless noted.
Another assay concerns SN12C renal. The note with it: 10 µM unless noted.
Another assay concerns UO-31 renal. The note with it: 10 µM unless noted.
A further assay concerns TK-10 renal. The note with it: 10 µM unless noted.
The test system of a further assay is ACHN renal. The note with it: 10 µM unless noted.
The next assay relates to CAKI-1 renal. The note with it: 10 µM.
Another assay relates to A498 renal. The note with it: 10 µM unless noted.
The test system of another assay is CCRF-CEM leukemia. The note with it: 10 µM unless noted.
The test system of another assay is MOLT-4 leukemia. The note with it: 10 µM unless noted.
For a further assay, the system named is SR leukemia. The note with it: 10 µM unless noted.
Another assay relates to RPMI-8226 leukemia. The note with it: 10 µM unless noted.
The next assay deals with OVCAR-8 ovarian. The note with it: 10 µM unless noted.
The next assay deals with OVCAR-5 ovarian. The note with it: 10 µM unless noted.
Another assay relates to OVCAR-4 ovarian. The note with it: 10 µM unless noted.
The test system of the next assay is SK-OV-3 ovarian. The note with it: 10 µM unless noted.
The subject of the next assay is IGROV1 ovarian. The note with it: 10 µM unless noted.
Another assay relates to OVCAR-3 ovarian. The note with it: 10 µM unless noted.
The test system of another assay is HS 578T breast. The note with it: 10 µM unless noted.
For another assay, the system named is NCI/ADR-RES ovarian. The note with it: 10 µM unless noted.

The panel holds about 83,000 compounds, 20% with a hit somewhere; the sample as a whole holds those more often.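 Single-dose data. Exposure time 48 hours. Values below 10 considered active.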 A number with no mark means an inactive call. Activity calls are given as the source filed them.

On to `N/C(=N\c1nc2c(Cl)cccc2s1)C(Cl)(Cl)Cl`, for which the growth in the assay on SK-MEL-2 melanoma was 105%; in the assay on EKVX NSCLC, 52.6%; with SN12C renal it was 91.9%; in the assay on UO-31 renal, 61%; in the assay with TK-10 renal, 83.5%; in the assay on ACHN renal, 19.6%. Besides, the growth is 43.9% in the assay with CAKI-1 renal; 29.9% in the assay with A498 renal; 97.3% in the assay on CCRF-CEM leukemia; 92.1% with MOLT-4 leukemia; 94.2% with SR leukemia; 53.3% with RPMI-8226 leukemia. Also, the growth with OVCAR-8 ovarian is 87.6%; in the assay with OVCAR-5 ovarian it was 95.5%; in the assay on OVCAR-4 ovarian, 76%; in the assay on SK-OV-3 ovarian, 91.3%; in the assay on IGROV1 ovarian it was 89.1%; with OVCAR-3 ovarian, 57.9%. Further, the results for the growth in the assay on HS 578T breast and with NCI/ADR-RES ovarian were 80.2% and 89%, respectively.
With `COc1ccc(N2C(=O)c3cc(OC)c(OC)cc3NC2SCc2ccccc2)cc1` (stereo not given), the growth is 99.6% in the assay with SK-MEL-2 melanoma; 91.8% in the assay on EKVX NSCLC; 102% with SN12C renal; 88.4% with UO-31 renal; 129% with TK-10 renal; 94.3% in the assay on ACHN renal. Further, the growth was 104% in the assay with CAKI-1 renal; 107% in the assay with A498 renal; 105% in the assay with CCRF-CEM leukemia; 88% in the assay on MOLT-4 leukemia; 83.5% with SR leukemia; 114% in the assay on RPMI-8226 leukemia. The growth in the assay on OVCAR-8 ovarian is 103%; with OVCAR-5 ovarian it was 109%; in the assay on OVCAR-4 ovarian it was 102%; in the assay with SK-OV-3 ovarian it was 112%; in the assay with IGROV1 ovarian it was 102%; in the assay on OVCAR-3 ovarian, 125%. Also, the growth in the assay with HS 578T breast is 125%; with NCI/ADR-RES ovarian it was 99.7%.
Turning to `O=C(/C=C1\C=CN(CCCCF)c2ccccc21)n1ccc2ccccc21`, the growth in the assay with SK-MEL-2 melanoma was 103%; in the assay with EKVX NSCLC it was 90.7%; in the assay on SN12C renal, 94.6%; in the assay with UO-31 renal it was 74.2%; in the assay on TK-10 renal it was 117%; with ACHN renal it was 97.6%. The growth in the assay with CAKI-1 renal was 87.5%; in the assay with A498 renal, 135%; in the assay with CCRF-CEM leukemia, 96.4%; in the assay with MOLT-4 leukemia, 105%; with SR leukemia, 107%; with RPMI-8226 leukemia, 102%. Besides, the growth with OVCAR-8 ovarian is 106%; in the assay with OVCAR-5 ovarian it was 99.2%; with OVCAR-4 ovarian, 85.4%; in the assay with SK-OV-3 ovarian it was 95.9%; in the assay on IGROV1 ovarian, 74.9%; in the assay with OVCAR-3 ovarian it was 126%. The growth with HS 578T breast is 119%; with NCI/ADR-RES ovarian, 108%.
For `O=C1[C@H]2Cc3c([nH]c4ccccc34)[C@@H](c3c(Cl)cccc3Cl)N2C(=O)CN1C1CCN(Cc2ccccc2)CC1`, the growth in the assay with SK-MEL-2 melanoma is 114%; in the assay on EKVX NSCLC, 96.2%; in the assay on SN12C renal, 73.3%; in the assay with UO-31 renal it was 75.9%; in the assay on TK-10 renal, 46.2%; in the assay on ACHN renal, 93%. The growth in the assay on CAKI-1 renal was 67.6%; in the assay on A498 renal it was 102%; in the assay with CCRF-CEM leukemia, 21.7%; in the assay with MOLT-4 leukemia it was 20%; in the assay on SR leukemia it was 32.7%; in the assay with RPMI-8226 leukemia it was 60.3%. Besides, the growth in the assay with OVCAR-8 ovarian was 74.5%; with OVCAR-5 ovarian, 107%; in the assay with OVCAR-4 ovarian, 83.9%; in the assay with SK-OV-3 ovarian it was 115%; in the assay with IGROV1 ovarian it was 70.3%; in the assay with OVCAR-3 ovarian, 109%. In addition, the growth with HS 578T breast is 87.6%; in the assay with NCI/ADR-RES ovarian, 92.8%.
On to `ClC(Cl)c1nc(-c2cccs2)n2nc(-c3ccccc3)cc2n1`, for which the growth with SK-MEL-2 melanoma is 77.6%; in the assay with EKVX NSCLC, -26.8% (active); with SN12C renal, 50.6%; in the assay with UO-31 renal, -53.7% (active); in the assay with TK-10 renal, -10.8% (active); in the assay with ACHN renal, -23.5% (active). Besides, the growth in the assay with CAKI-1 renal was -15% (active); with A498 renal, -78.5% (active); in the assay with CCRF-CEM leukemia, 67.9%; with MOLT-4 leukemia it was 44%; in the assay with SR leukemia, 58.1%; in the assay on RPMI-8226 leukemia, -25.6% (active). Also, the growth was 12% with OVCAR-8 ovarian; -8.51% (active) with OVCAR-5 ovarian; 10.7% in the assay with OVCAR-4 ovarian; 20.2% in the assay on SK-OV-3 ovarian; 47.2% in the assay on IGROV1 ovarian; -37.4% (active) with OVCAR-3 ovarian. Moreover, the growth in the assay on HS 578T breast was -21.1% (active); in the assay with NCI/ADR-RES ovarian, -20.7% (active).
`O=C(c1cccc(F)c1)n1ccc2cc(NC(=S)Nc3cccnc3)ccc21`: the growth in the assay with SK-MEL-2 melanoma is 102%; in the assay with EKVX NSCLC, 105%; in the assay with SN12C renal, 95.9%; in the assay with UO-31 renal it was 83.3%; with TK-10 renal, 94.8%; in the assay on ACHN renal, 103%. The growth in the assay with CAKI-1 renal was 97%; with A498 renal it was 92.4%; in the assay on CCRF-CEM leukemia, 83.1%; in the assay on MOLT-4 leukemia, 84.9%; in the assay on SR leukemia, 81.6%; in the assay with RPMI-8226 leukemia it was 99.3%. Also, the growth with OVCAR-8 ovarian was 102%; in the assay with OVCAR-5 ovarian, 101%; in the assay with OVCAR-4 ovarian it was 103%; with SK-OV-3 ovarian, 105%; in the assay on IGROV1 ovarian, 97.4%; in the assay on OVCAR-3 ovarian it was 107%. Besides, the growth is 94.4% with HS 578T breast and 105% in the assay with NCI/ADR-RES ovarian.
Turning to `N/C(=N\c1nc2ccc([N+](=O)[O-])cc2s1)C(Cl)(Cl)Cl`, the growth with SK-MEL-2 melanoma was 120%; with EKVX NSCLC, 52%; with SN12C renal, 79.7%; in the assay on UO-31 renal, 43.8%; in the assay on TK-10 renal it was 78.3%; with ACHN renal it was 9.8% (active). Also, the growth with CAKI-1 renal is 31.4%; in the assay with A498 renal, 32.6%; with CCRF-CEM leukemia, 77.4%; with MOLT-4 leukemia it was 77%; with SR leukemia, 57.7%; in the assay on RPMI-8226 leukemia it was 38.9%. In addition, the growth was 73.5% with OVCAR-8 ovarian; 84.1% in the assay with OVCAR-5 ovarian; 67.9% with OVCAR-4 ovarian; 82.6% with SK-OV-3 ovarian; 65.1% in the assay with IGROV1 ovarian; 47.4% in the assay on OVCAR-3 ovarian. The values for the growth with HS 578T breast and with NCI/ADR-RES ovarian were 79.9% and 73.4%, respectively.

The values above are taken from PubChem BioAssay (NCI).
